Test results as given in PubChem BioAssay AID796 (Columbia University Molecular Screening Center, 2007).
In all, about 94,000 compounds went through this assay and about 410 (0.44%) were called active. The entries come from a sample that favours actives as a whole. A number with no mark means an inactive call.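 How the source made its calls: active means inhibition above about 30% together with a positive call from visual inspection of the well image (limit read from the data); inconclusive means inhibition above a set limit but visual check negative; inactive means inhibition not above a set limit, visual check negative.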

Test: inhibitors of IL-1B driven NFkB p65 nuclear import, primary screen, imaging, HUVEC, IL-1B stimulus, high-content imaging (AID 796);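 further: nuclear over cytoplasmic p65 intensity ratio measured by imaging; 0% = IL-1B stimulated DMSO wells and 100% = unstimulated DMSO wells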
Settings: HUVEC IL-1B NFkB p65 nuclear translocation imaging; at 2 µM; hits give high values

Question: With COc1ccc(C(=O)c2c(C)oc3cc([N+](=O)[O-])c(O)c([N+](=O)[O-])c23)cc1 as the molecule, how does the inhibition read?
Answer: The inhibition was -48.7%.

Question: Which inhibition does the source give for Cc1nn(C)c(Oc2ccc(Cl)cc2)c1C=O here?
Answer: Its inhibition is -7.4%.

Question: With CC(C)n1c(-c2cccs2)nc2ccccc21 as the molecule, how does the inhibition read?
Answer: Its inhibition is -4.4%.

Question: For O=S(=O)(/N=C(/Nc1ccccn1)c1ccccc1)c1ccc(Cl)cc1, which inhibition is on record?
Answer: The inhibition was -20.6%.

Question: For CN(NC(=O)c1ccccc1)c1nc2ccccc2nc1C(F)(F)F, which inhibition is on record?
Answer: Its inhibition is 12.5%.

Question: With Cc1cccc(NC(=O)c2cc(N3C(=O)CCC3=O)ccc2Cl)n1 as the molecule, how does the inhibition read?
Answer: Its inhibition is 32.1% (active).

Question: For COc1cccc(NC(=O)Cc2ccc(C)cc2)c1, which inhibition is on record?
Answer: The inhibition was 3.1%.

Question: Which inhibition does the source give for CCOC(=O)COc1cc(OCC(=O)OCC)c2c(=O)cc(-c3ccccc3)oc2c1 here?
Answer: Its inhibition is 5.4%.

Question: For CCOC(=O)c1c(NC(C)=O)sc2c(O)c(Br)ccc12, which inhibition is on record?
Answer: The inhibition was -8%.

Question: For COc1ccc(CNCCCO)cc1OC, which inhibition is on record?
Answer: Its inhibition is 2.4%.

Question: With Cc1ccc(N(CC(=O)Nc2cc(C)cc(C)c2)S(=O)(=O)c2cccc3nonc23)cc1 as the molecule, how does the inhibition read?
Answer: Its inhibition is 0.6%.

Question: For CCC(C)NC(=O)C1CCCN(C(=O)NC2CCCCC2)C1 (stereo not drawn), which inhibition is on record?
Answer: Its inhibition is -6.5%.

Question: Which inhibition does the source give for Cc1cc(NC(=O)c2cccc(N3C(=O)CCC3=O)c2)no1 here?
Answer: Its inhibition is -4.7%.

Question: Which inhibition does the source give for CC(N)C12CC3CC(CC(O)(C3)C1)C2 (stereo not drawn) here?
Answer: The inhibition was -22.4%.

Question: For CCOc1ccccc1NC(=O)C1CCN(S(=O)(=O)c2c(C)nn(C)c2C)CC1, which inhibition is on record?
Answer: Its inhibition is 13.5%.

Question: Which inhibition does the source give for Nc1ccccc1SCc1cc([N+](=O)[O-])cc2c1OCOC2 here?
Answer: Its inhibition is -1.6%.

Question: With O=S(=O)(c1ccc(Br)cc1)n1ccc2ccccc21 as the molecule, how does the inhibition read?
Answer: Its inhibition is 5.3%.

Question: For COc1nc(-c2ccc(Cl)cc2)ccc1-c1noc(-c2cccs2)n1, which inhibition is on record?
Answer: The inhibition was -5.8%.

Question: With Cc1cccc(NC(=O)c2ccc(OCC(=O)NCc3ccccc3)cc2)c1C as the molecule, how does the inhibition read?
Answer: The inhibition was 12.8%.

Question: With O=C(Oc1ccc([N+](=O)[O-])cc1)c1ccc2ccccc2n1 as the molecule, how does the inhibition read?
Answer: The inhibition was 1.7%.

Question: With Cc1ccc(C)n1-c1ccncc1 as the molecule, how does the inhibition read?
Answer: Its inhibition is 34.7% (active).

Question: For Cc1cc(C)cc(N(C(C)C(=O)Nc2c(C)n(C)n(-c3ccccc3)c2=O)S(C)(=O)=O)c1 (stereo not drawn), which inhibition is on record?
Answer: The inhibition was 47.4% (active).

Question: With COc1ccccc1NC(=S)NC(=O)C(C)C as the molecule, how does the inhibition read?
Answer: Its inhibition is 13.7%.

Question: For CCOC(=O)c1c(N=CN(C)C)c(C#N)c2n1CCCC2, which inhibition is on record?
Answer: The inhibition was 10.8%.

Question: For COc1ccc(NC(=O)/C(Cl)=C(/Cl)S(=O)Cc2ccc(C)cc2)cn1 (stereo not drawn), which inhibition is on record?
Answer: The inhibition was 81.8% (active).

Question: With Cc1ccc(-n2nc3c(c2NC(=O)c2ccc4c(c2)OCO4)CSC3)c(C)c1 as the molecule, how does the inhibition read?
Answer: Its inhibition is 36% (active).

Question: For Cc1ccc(S(=O)(=O)N(CC(=O)N/N=C/c2ccc(F)cc2)c2cccc3cccnc23)cc1, which inhibition is on record?
Answer: The inhibition was 9.5%.

Question: For Cc1nc(N2CCOCC2)nc2c1CCCC2, which inhibition is on record?
Answer: The inhibition was 1.7%.
